The list is not random: actives were taken first. Their share in the collection is about 31%.
CYP2C19 inhib – blocks human cytochrome P450 2C19; AID 778; CYP2C19 Supersomes, luciferin-H EGE luminescence, 30 min; inhibition, % at 5 µM; P33261; 96,000 tested, 21% active;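 active = CYP2C19 inhibition above a set limit at 5 µM in the primary screen, cut at about 50% in these data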;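 note: plate controls were negative control wells for no effect and 2.5 mM tranylcypromine positive control for full effect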
CYP2C19 activ – increases human CYP2C19 enzyme activity; P33261; recombinant CYP2C19, luciferin-H EGE luminescence; active compounds read high; 0 = fully inhibited enzyme, 1 = untreated enzyme; activation factor at 5 µM; 96,000 tested, under 10 active; AID 1025;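 active = activation factor of at least 2 at 5 µM in the primary screen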;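 note: 0 = wells with 2.5 mM tranylcypromine and 1 = vehicle-only wells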
CYP2C9 activ – activators of human CYP2C9; 96,000 tested, 1.4% active; P11712; AID 1024; activation factor at 5 µM; recombinant CYP2C9, luciferin-H conversion, luminescence; active compounds read high; factor 1 = untreated enzyme, 0 = blocked;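 active = activation factor of 2 or more for CYP2C9 at a 5 µM dose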;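 note: 0 = sulfaphenazole-blocked wells and 1 = vehicle-only wells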
Target sequence (P11712 whole entry, looked up): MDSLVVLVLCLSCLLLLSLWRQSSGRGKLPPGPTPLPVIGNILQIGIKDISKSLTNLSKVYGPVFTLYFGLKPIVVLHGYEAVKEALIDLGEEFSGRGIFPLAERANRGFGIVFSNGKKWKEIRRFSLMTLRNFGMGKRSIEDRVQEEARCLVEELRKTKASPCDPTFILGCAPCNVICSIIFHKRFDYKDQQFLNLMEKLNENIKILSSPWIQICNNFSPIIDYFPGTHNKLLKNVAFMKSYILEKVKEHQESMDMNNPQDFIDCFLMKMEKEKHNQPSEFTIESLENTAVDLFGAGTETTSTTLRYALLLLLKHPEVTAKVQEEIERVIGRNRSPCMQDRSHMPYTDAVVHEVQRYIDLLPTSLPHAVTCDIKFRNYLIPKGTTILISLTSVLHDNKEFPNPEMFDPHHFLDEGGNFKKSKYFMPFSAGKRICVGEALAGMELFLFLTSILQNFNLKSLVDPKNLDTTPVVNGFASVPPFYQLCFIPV
CYP2C9 inhib – inhibitors of human CYP2C9; P11712; CYP2C9 Supersomes, luciferin-H conversion, luminescence; inhibition, % at 5 µM; 96,000 tested, 20% active; AID 777;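 active = blocking of liver enzyme CYP2C9 beyond about 50% at 5 µM, limit read from the data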
Starred values were filed as active, the others as inactive.

SMILES	CYP2C19 inhib	CYP2C19 activ	CYP2C9 activ	CYP2C9 inhib
CC(=O)NC(CCS(C)(=O)=O)C(=O)Nc1ccc(C)c(F)c1 (configuration not stated)	-6	1.1	1.2	-19
O=C(CCS(=O)(=O)c1cccc2nonc12)N1CCN(c2ccc(F)cc2)CC1	49	0.5	2*	-103
O=C(NCc1ccc(Cl)cc1)c1cnn2ccccc12	76*	0.2	1	-4
Cc1ccc(NC(=O)CSc2nnc(NC(=O)CN3CCOCC3)s2)cc1	57*	0.4	0.9	10
CC(CN1CCN(C)CC1)OC(=O)c1ccccc1Cl (configuration not stated)	10	0.9	1.1	-9
COc1ccc2cc(C(=O)NCc3ccco3)c(=O)oc2c1	24	0.8	0.8	18
Cc1[nH]nc2c1C1(CCC3(CC1)OCCO3)C(C#N)=C(N)O2	9	0.9	0.9	10
O=C(NCC1COc2ccccc2O1)c1ccc(Cl)cc1 (configuration not stated)	74*	0.3	1	1
COC(=O)c1cc(NC(=O)CC2NC3CCCCC3NC2=O)cc(C(=O)OC)c1 (configuration not stated)	20	0.8	0.9	9
O=C(C1CCCN(S(=O)(=O)c2cccnc2)C1)N1CCn2c1nc1ccccc12 (configuration not stated)	-4	1	0.9	6
Cn1c(CSCc2ccc(F)cc2)nnc1SCC(=O)N1CCN(c2ccccc2)CC1	-2	1	0.9	5
O=C(Nc1ccccc1)O/N=C/c1ccccc1Cl	40	0.6	0.7	28
COc1cc(NS(=O)(=O)c2ccc(NC(=O)COc3ccc(C)cc3)cc2)nc(OC)n1	25	0.7	0.2	82*
Cc1ccccc1C(=O)NC(NCc1ccco1)C(Cl)(Cl)Cl (configuration not stated)	18	0.8	0.9	13
CCN(Cc1cc2ccccc2[nH]c1=O)C(=O)c1cccnc1	4	1	1	3
COc1ccccc1CNC(=O)CCS(=O)(=O)c1cccc2nonc12	91*	0.1	0.4	59*
O=S(=O)(c1cnccc1N1CCN(/N=C/c2ccc(Cl)cc2)CC1)N1CCCCC1	33	0.7	0.4	60*
O=C1Cc2ccccc2C(=O)N1Cc1ccccc1	85*	0.2	0.7	26
O=C(Nc1ccc2c(c1)OCO2)C(c1ccc(Cl)cc1)N1CCN(C(=O)c2ccco2)CC1 (configuration not stated)	75*	0.3	0.1	95*
CCN(CC)S(=O)(=O)c1ccc(NC(=O)C2COc3ccccc3O2)cc1 (configuration not stated)	23	0.8	0.3	72*
CCOC(=O)c1oc2nc(CC(C)C)c3c(c2c1N)CCC3	23	0.8	1.1	-9
CCCOc1ccc(C(CC(=O)O)NC(=O)c2ccc3c(c2)OCO3)cc1 (configuration not stated)	-1	1	0.9	13
Cc1sc2ncn(CC(=O)NCCCC(=O)N3CCN(c4ccccn4)CC3)c(=O)c2c1C	-3	1	0.9	12
COc1ccc(OC)c(S(=O)(=O)Nc2ccc(C(C)=O)cc2)c1	47	0.5	0.6	44
C=C(C)c1cccc(C(C)(C)NC(=O)Nc2ncccn2)c1	26	0.7	0.9	7
SMILES	CYP2C19 inhib	CYP2C19 activ	CYP2C9 activ	CYP2C9 inhib
COc1ccc(C/C(O)=C(\C#N)c2nc3ccccc3s2)cc1	-1	1	0.3	68*
O=C(NC(=O)c1cccc(OC(F)(F)C(F)F)c1)OC1CCS(=O)(=O)C1 (configuration not stated)	6	0.9	0.9	6
CCc1cccc(NC2c3ccccc3C(=O)N2c2cccnc2)c1 (configuration not stated)	97*	0	0.5	53*
Cc1ccc(-c2nnc(SCC#CCOC(=O)c3ccco3)o2)cc1	89*	0.1	0.1	89*
CCOC(=O)Nc1ccc2c(c1)N(C(=O)CCN(C)C)c1ccccc1S2	23	0.8	1	2
CCCOc1ccc(C(=O)N2CCN(c3ccc(NC(=O)CC)cc3Cl)CC2)cc1	96*	0	0.1	86*
O=C(CCn1cccc1)Nc1ccccc1F	22	0.8	0.9	7
Fc1cc(F)c(F)c(SCCc2ccncc2)c1F	81*	0.2	0.3	74*
CC(=O)NC1(C(F)(F)F)C(=O)Nc2c1c(=O)n(C)c(=O)n2C (configuration not stated)	3	1	0.9	8
COC(=O)Cn1c(CN(Cc2ccccc2)Cc2ccccc2)nc2c1c(=O)[nH]c(=O)n2C	35	0.7	0.5	53*
CS(=O)(=O)c1ccc2nc(NC(=O)CC3CCCC3)sc2c1	-3	1	0.9	9
N#Cc1ccc2ccn(CC(=O)NCc3ccco3)c2c1	13	0.9	1	-4
CC(=O)OC1CCC2(C)C(COc3ccc4ccc(=O)oc4c3)C(C)(O)CCC2C1(C)C (configuration not stated)	21	0.8	0.5	53*
COc1cc(C2c3c(n[nH]c3C)C(=O)N2c2ccc(C)cc2)ccc1O (configuration not stated)	38	0.6	0.6	44
O=C(CCN1CCCCCC1)Nc1ccc(F)c(F)c1	12	0.9	1.2	-18
COc1ccc(OC)c(S(=O)(=O)Nc2ccc(C(N)=O)cc2)c1	60*	0.4	0.7	30
O=C(NCc1cccc(Cl)c1)c1cccnc1	24	0.8	0.8	17
O=C(O)CCc1ccc(-c2ccc(Cl)cc2)n1CCC(=O)O	3	1	0.7	26
c1cnc2c(OCc3nc4ccccc4[nH]3)cccc2c1	95*	0.1	0.9	12
COC(=O)c1ccccc1N1C(=O)[C@@H]2C(c3ccc(F)cc3)=NO[C@@H]2C1=O	48	0.5	0.9	5
COC(=O)CCC(=O)Nc1cccc(Br)c1	12	0.9	1	2
COc1ccc(C2C(C(=O)OCC3CCCO3)=C(C)NC3=C2C(=O)CC(c2ccco2)C3)cc1O (configuration not stated)	18	0.8	0.7	33
O=C(CSc1nc2ccccc2c(=O)n1Cc1ccc(C(=O)NC2CC2)cc1)NCc1ccco1	35	0.7	0.5	53*
O=C(NC1CCCCCC1)c1cccc(N2CCCC2=O)c1	57*	0.4	0.6	37
CN(C(=O)CCN1C(=O)c2ccccc2C1=O)C1CCCCC1	98*	0	1.4	-38
CCOC(=O)c1c(C)[nH]c(C)c1-c1ccccc1OC	67*	0.3	0.6	40
Cc1ccc(CSCCNC(=O)/C=C/c2ccc(Cl)cc2)cc1	24	0.8	1	1
O=C(Oc1ccc(Br)cc1C(=S)N1CCCC1)c1ccccc1Cl	57*	0.4	0.6	35

Screening results as filed in PubChem.
